Screens: PubChem BioAssay, several laboratories
An excerpt weighted towards active compounds, which were near 2.7% of everything screened.
Shn3 3UTR inh: Schnurri-3 reporter inhibition in Clone20 osteoblasts; hit rate 0.52% among 360,000; Clone20 osteoblast Shn3 3'UTR firefly luciferase, 24 h; inhibition, % at 12.5 µM;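 active = mean inhibition of at least 75% with every replicate also reaching 75%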;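 also: 0% = median of neutral control wells and 100% = pilot-screen positive control compound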
Peg3 promoter: inhibitors of Peg3 promoter; HeLa PEG-Prom luciferase reporter, luminescence, overnight; inhibition, % at 20 µM; hit rate 1.7% among 360,000; AID 588405;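 active = inhibition of at least 50% at 20 µM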
HIF-2a block: inhibitors of HIF-2a; inhibition, % at 18.8 µM; 786-0 RCC cells HIF-2a reporter, luciferase luminescence, overnight; hit rate 0.72% among 360,000;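 active = inhibition of the luminescence signal of 40% or more relative to plate controls, in a single-dose primary screen at 18.75 µM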
TRPM1 prom inh: inhibitors of MITF-driven TRPM1 promoter in melanoma cells | hit rate 0.83% among 330,000 | SK-MEL-5 TRPM1 promoter luciferase, 24 h | inhibition, % at 12.5 µM | AID 488899;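 active = mean inhibition across replicates of 60% or more, whatever share of single replicates reaches that level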
KKLEB cytotox: CF airway cell cytotoxicity counter-screen. hit rate 0.36% among 360,000. activity change (cytotoxicity), % at 5 µM. KKLEB CF airway cells viability, ATPlite luminescence, overnight; stronger effect = lower value; cells stimulated with P. aeruginosa culture filtrate;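 active = corrected activity change at or below -50% at 5 µM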
CF NFkB inh: cystic fibrosis NF-kB activation inhibition; KKLEB NF-kB-GFP reporter, PAF-induced, GFP fluorescence overnight; inhibition, % at 5 µM; hit rate 0.86% among 360,000;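 active = at least 50% inhibition at 5 µM, scaled per plate between neutral and stimulator controls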;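 also: PAF is a Pseudomonas aeruginosa culture filtrate used as stimulus; plate controls were PAF-stimulated DMSO wells for no effect and unstimulated DMSO wells for full effect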
Starred values were filed as active, the others as inactive.

Results for O=C(Nc1nc(-c2cccc3ccccc23)cs1)c1ccc2c(c1)S(=O)(=O)c1ccccc1C2=O ?
Shn3 3UTR inh: -3; Peg3 promoter: -97; HIF-2a block: -186; TRPM1 prom inh: 63*; KKLEB cytotox: -9; CF NFkB inh: 2

What do the screens show for `Cc1ccc(S(=O)(=O)N2[C@@H](Cc3ccccc3)CO[C@H]2CC(=O)c2cccs2)cc1`?
HIF-2a block: -19

What do the screens show for `CC(C)(C)NC(=O)NC(=O)CN1CCN(c2ccc(O)cc2)CC1`?
Shn3 3UTR inh: 87*; Peg3 promoter: 18; HIF-2a block: 7; TRPM1 prom inh: 12; KKLEB cytotox: 5; CF NFkB inh: -13

How did O=C(OCC12CC3CC(CC(C3)C1)C2)c1ccc(NCc2cc(O)ccc2O)cc1 do in these assays?
Shn3 3UTR inh: 98*; Peg3 promoter: 6; HIF-2a block: 81*; TRPM1 prom inh: 36; KKLEB cytotox: -42; CF NFkB inh: 58*

What do the screens show for `CCN(CC)S(=O)(=O)c1cccc(C(=O)N/N=C/c2ccc([N+](=O)[O-])o2)c1`?
Shn3 3UTR inh: 9; Peg3 promoter: 5; HIF-2a block: 5; TRPM1 prom inh: 85*; KKLEB cytotox: 12; CF NFkB inh: -13

What do the screens show for `Nc1ncnc2c1ncn2[C@@H]1O[C@H](CNC(=O)[C@@H](N)COCc2ccccc2)[C@@H](O)[C@H]1O`?
Shn3 3UTR inh: -8; Peg3 promoter: -13; HIF-2a block: 0; TRPM1 prom inh: -1; KKLEB cytotox: 5; CF NFkB inh: 23

What do the screens show for `CCN(Cc1ccccc1)c1ccc(/C=C(\C#N)c2ccccn2)cc1`?
Shn3 3UTR inh: -43; Peg3 promoter: -319; HIF-2a block: -267; TRPM1 prom inh: -112; KKLEB cytotox: 9; CF NFkB inh: -5

What do the screens show for `CCN(CC)CCNc1ncnc2c1sc1nc(N3CCCC3)c3c(c12)CC(C)(C)OC3`?
Shn3 3UTR inh: -44; Peg3 promoter: 79*; HIF-2a block: 30; TRPM1 prom inh: 40; KKLEB cytotox: -23; CF NFkB inh: 25

Results for CCOc1ccccc1/C=C/c1onc(C)c1S(=O)(=O)N1CCC(C(=O)N(CC)CC)CC1 ?
Shn3 3UTR inh: -3; Peg3 promoter: 19; HIF-2a block: 12; TRPM1 prom inh: 3; KKLEB cytotox: -4; CF NFkB inh: -8

What do the screens show for `CCCCCCCN1C(Nc2ccccc2)=NC[C@@H]1Cc1ccccc1`?
Shn3 3UTR inh: 86*; Peg3 promoter: 40; HIF-2a block: 6; TRPM1 prom inh: -7; KKLEB cytotox: -12; CF NFkB inh: 7

Results for COc1ccc(CNn2c(-c3cccs3)nc3ccccc3c2=O)cc1OC ?
Shn3 3UTR inh: -16; Peg3 promoter: 53*; HIF-2a block: -3; TRPM1 prom inh: -1; KKLEB cytotox: -13; CF NFkB inh: -14

What do the screens show for `CCN1C(=O)/C(=C2\C=Cc3cc(C)ccc3N2CC)OC1=S`?
Shn3 3UTR inh: -19; Peg3 promoter: -44; HIF-2a block: -60; TRPM1 prom inh: -4; KKLEB cytotox: 1; CF NFkB inh: -1

How did Cc1cc(OCC(=O)NCCCn2ccnc2)c2c(C)c(C)c(=O)oc2c1 do in these assays?
Shn3 3UTR inh: -5; Peg3 promoter: 6; HIF-2a block: 3; TRPM1 prom inh: 2; KKLEB cytotox: -8; CF NFkB inh: -17

How did Cc1ccc(-n2c(C)cc(C(=O)COC(=O)C3=NNC(=O)CC3)c2C)cc1 do in these assays?
Shn3 3UTR inh: 15; Peg3 promoter: -1; HIF-2a block: 50*; TRPM1 prom inh: 9; KKLEB cytotox: -2; CF NFkB inh: 9

What do the screens show for `COc1ccc(C(=O)NCCCN2CCCC2=O)cc1S(=O)(=O)N1CCOCC1`?
Shn3 3UTR inh: 0; Peg3 promoter: 2; HIF-2a block: 1; KKLEB cytotox: -2; CF NFkB inh: -2

Results for Cc1ccc(C)c(S(=O)(=O)Nc2cc(SCC(=O)O)c(O)c3ccccc23)c1 ?
Shn3 3UTR inh: 56; Peg3 promoter: 97*; HIF-2a block: 66*; TRPM1 prom inh: 67*; KKLEB cytotox: -54*; CF NFkB inh: 81*

How did Cc1ccc(-c2nc3ncccc3o2)cc1NC(=O)c1sc2ccccc2c1Cl do in these assays?
Shn3 3UTR inh: 85*; Peg3 promoter: 78*; HIF-2a block: 8; TRPM1 prom inh: 45; KKLEB cytotox: -1; CF NFkB inh: -2

Results for O=C(O)c1ccccc1NC(=S)NC(=O)c1sc2ccccc2c1Cl ?
Shn3 3UTR inh: -9; Peg3 promoter: -87; HIF-2a block: -72; TRPM1 prom inh: -9; KKLEB cytotox: -1; CF NFkB inh: 28

What do the screens show for `CCC1CCCCN1C(=O)c1cc(COc2ccc3ncccc3c2)on1` (configuration not stated)?
Shn3 3UTR inh: 88*; Peg3 promoter: 3; HIF-2a block: 4; TRPM1 prom inh: 10; KKLEB cytotox: -2; CF NFkB inh: 26

What do the screens show for `O=C1c2cc(Br)ccc2OC2C=CC=CC12` (configuration not stated)?
Shn3 3UTR inh: -51; Peg3 promoter: -107; HIF-2a block: -196; TRPM1 prom inh: -51; KKLEB cytotox: 8; CF NFkB inh: -130

How did O=[N+]([O-])c1ccc2c(c1)nc1n2CCN(CC2CCCO2)C1 (configuration not stated) do in these assays?
Shn3 3UTR inh: -18; Peg3 promoter: -50; HIF-2a block: -41; TRPM1 prom inh: -16; KKLEB cytotox: 6; CF NFkB inh: -17

How did O=C(Nc1cc(Cl)ccc1Cl)N1CCN(C(=O)Nc2cc(Cl)ccc2Cl)CC1 do in these assays?
Shn3 3UTR inh: 4; Peg3 promoter: 3; HIF-2a block: 6; TRPM1 prom inh: 1; KKLEB cytotox: -6; CF NFkB inh: -2

Results for Cc1ccc(-c2csc3ncnc(SCC(N)=O)c23)cc1 ?
Shn3 3UTR inh: -1; Peg3 promoter: 19; HIF-2a block: 11; TRPM1 prom inh: -8; KKLEB cytotox: 6; CF NFkB inh: 23

How did COc1cccc(CN(C)C(=O)CCN=C2NS(=O)(=O)c3ccccc32)c1 do in these assays?
Shn3 3UTR inh: 6; Peg3 promoter: -1; HIF-2a block: 7; TRPM1 prom inh: -3; KKLEB cytotox: 20; CF NFkB inh: -4

Results for O=C(CN1C(=O)S/C(=C\c2ccccc2)C1=O)Nc1cc([N+](=O)[O-])ccc1O ?
Shn3 3UTR inh: 3; Peg3 promoter: -21; HIF-2a block: -10; TRPM1 prom inh: -11; KKLEB cytotox: 14; CF NFkB inh: 9

Results for Cc1cccc2sc(N(CCCN(C)C)C(=O)c3ccc(C(=O)c4ccccc4)cc3)nc12 ?
Shn3 3UTR inh: 9; Peg3 promoter: 86*; HIF-2a block: -5; TRPM1 prom inh: -14; KKLEB cytotox: 6; CF NFkB inh: 29

What do the screens show for `COc1cc(-c2cc(NC=O)c3ncc(-c4cccc(C(F)(F)F)c4)n3c2)cc(OC)c1OC`?
Shn3 3UTR inh: 28; Peg3 promoter: 52*; HIF-2a block: -17; KKLEB cytotox: -4; CF NFkB inh: -9
